These results are taken from PubChem BioAssay AID1779 (Sanford-Burnham Center for Chemical Genomics, 2009).

Structures are written as SMILES. The campaign covered roughly 290,000 compounds. About 160 (0.055%) were called active. The sample holds actives, similar compounds and a random draw of the others, so the mix is not that of the screen. Rule as the data show it: active = inhibition above about 50%; inactive = the rest.

The inhibition is the relative decrease from the control value, in per cent.

The target in this experiment is Tyrosine-protein phosphatase non-receptor type 22 (Homo sapiens) (UniProt Q9Y2R2). The experiment can be described thus: inhibitors of LYP phosphatase, biochemical, fluorescence intensity, uHTS (AID 1779).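 Also: plate controls were vehicle with enzyme for no effect and no enzyme for full effect.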 The following applies: recombinant LYP phosphatase, at 11.5 µM, active compounds read high.
Tyrosine-protein phosphatase non-receptor type 22 (Homo sapiens), sequence (Q9Y2R2 whole entry, looked up): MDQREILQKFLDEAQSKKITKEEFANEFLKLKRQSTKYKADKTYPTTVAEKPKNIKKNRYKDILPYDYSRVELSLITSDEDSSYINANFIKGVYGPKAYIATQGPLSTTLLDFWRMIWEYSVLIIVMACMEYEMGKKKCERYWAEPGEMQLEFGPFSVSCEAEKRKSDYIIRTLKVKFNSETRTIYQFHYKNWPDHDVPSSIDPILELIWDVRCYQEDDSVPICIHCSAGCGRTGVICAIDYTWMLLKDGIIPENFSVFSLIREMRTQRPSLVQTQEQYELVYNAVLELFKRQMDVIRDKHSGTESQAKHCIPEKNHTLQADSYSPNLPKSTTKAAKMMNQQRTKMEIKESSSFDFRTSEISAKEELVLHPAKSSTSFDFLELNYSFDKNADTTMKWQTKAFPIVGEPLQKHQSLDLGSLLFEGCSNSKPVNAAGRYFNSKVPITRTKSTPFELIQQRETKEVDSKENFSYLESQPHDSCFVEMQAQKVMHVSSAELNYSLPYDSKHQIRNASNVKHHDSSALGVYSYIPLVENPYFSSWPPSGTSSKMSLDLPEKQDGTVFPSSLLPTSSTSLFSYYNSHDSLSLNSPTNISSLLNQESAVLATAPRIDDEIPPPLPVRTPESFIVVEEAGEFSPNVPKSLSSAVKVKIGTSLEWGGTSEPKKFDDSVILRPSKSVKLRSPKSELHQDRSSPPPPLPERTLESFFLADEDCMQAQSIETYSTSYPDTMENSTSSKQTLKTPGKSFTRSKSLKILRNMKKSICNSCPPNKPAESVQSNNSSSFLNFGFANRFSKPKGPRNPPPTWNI
In the case of `CCSc1nnc(NC(=O)C2CC=CCC2C(=O)O)s1` (centres undefined), the inhibition is 0.6% (inactive).
For `Cc1cccc(-n2cc(CN3CCN(C(=O)c4ncn[nH]4)CC3)c(-c3cccc(F)c3)n2)c1`, the inhibition was 56.5% (active).
For `CCC(C)NCCOCCOc1ccc(Cl)c2ccccc12` (centres undefined) the value was 1.1% (inactive); for `Cc1c(C(=O)O)sc2nc(/C=C/c3cccc(O)c3)[nH]c(=O)c12`, -5.3% (inactive); for `CCOC(=O)c1ccc(NC(=S)NC(=O)COc2ccccc2)cc1`, 69.2% (active).
For `O=C(NNC(=O)c1ccccc1)C(=O)N1CCCCC1`, the inhibition is 2.5% (inactive).
As for `COc1cc(/C=N/NC(=O)c2ccc(O)cc2)ccc1OCC(=O)Nc1cccc([N+](=O)[O-])c1`, the inhibition is -5.1% (inactive).
With `Cc1c(-n2c(=S)[nH]c3ccccc3c2=O)c(=O)n(-c2ccccc2)n1C`, the inhibition was -7.5% (inactive).
Regarding `COc1ccc(N(C(=O)CNC(=O)c2ccco2)C(C(=O)NCC2CCCO2)c2ccccc2)cc1` (centres undefined), the inhibition is -11.7% (inactive).
As for `Cc1ccc2c(c1)N(C(=O)CCC(=O)NCc1cccc(Br)c1)CC(C)O2` (centres undefined), the figure is 90.4% (active); as for `COc1ccccc1CC(=O)Nc1ccc(S(=O)(=O)N2CCN(C)CC2)cc1`, -10.4% (inactive); as for `CCc1nnc(NS(=O)(=O)c2ccc(NC(=O)c3cccc4ccccc34)cc2)s1`, 1.6% (inactive).
As for `CCOC(=O)c1ccc(NC(=S)Nc2ccccc2)cc1`, the figure is -5.5% (inactive); as for `COc1cccc2c1NC(C(=O)O)C1CC=CC21` (centres undefined), 1.7% (inactive).
Turning to `COc1ccc(C(=O)Nc2ccc(Cl)cc2C(=O)NCc2ccco2)cc1OC`, the inhibition is 0.7% (inactive).
For `O=C(Cc1ccc(Cl)cc1Cl)NC1CCCCCC1` the value was -4.7% (inactive); for `Cc1c(C(=O)NNC(=S)NCc2ccc(Cl)cc2)oc2ccccc12`, -1.3% (inactive); for `Cc1cc2c(N=O)c(NO)ccc2[nH]1`, -4.6% (inactive).
With `CCOC(=O)CC1(NC(=O)c2cc(COc3cccc(OC)c3)on2)CCCCC1`, the inhibition is 4.4% (inactive).
For `COc1cccc(/C=N/NC(=O)c2ccc([N+](=O)[O-])cc2Cl)c1O` the value was 9% (inactive).
`O=C(Cc1cccs1)N1CCN(c2ccc([N+](=O)[O-])cc2)CC1`: the inhibition was 70% (active).
Take `CCN(CC(=O)N1CCOCC1)S(=O)(=O)c1ccc2ccccc2c1`: the inhibition was -8.1% (inactive).
Take `Cc1cc2ncc(Cl)nc2cc1C`: the inhibition was 59.3% (active).
As to `O=C(O)CC/C(=N/NC(=O)c1cn(-c2ccccc2)nc1-c1ccccc1)C(=O)O`, the inhibition is -3.5% (inactive).
As for `O=C(COc1ccc(Cl)cc1Cl)Nc1ccc(Cl)cn1`, the inhibition is -4.3% (inactive).
As to `Cc1ccc(C(C(=O)NC2CCCC2)N2CCc3ccccc32)cc1` (centres undefined), the inhibition was 0.4% (inactive).
Turning to `Cc1ccc(S(=O)(=O)NNC(=O)c2ccoc2C)cc1`, the inhibition was -5.8% (inactive).
As to `C=CCNc1nc(C(F)(F)F)nc2c1nnn2Cc1ccccc1Cl`, the inhibition is -2.4% (inactive).
For the compound `Cc1c(C(=O)O)sc2nc(/C=C/c3cccc(F)c3)[nH]c(=O)c12`, the inhibition is -4.3% (inactive).
For `COc1cc(OC)cc(C(=O)NCCN2C(=O)S/C(=C\c3cccs3)C2=O)c1`, the inhibition was 0.8% (inactive).
As for `CCOC(=O)CC1(NC(=O)c2cc(COc3cncc(Cl)c3)on2)CCCCC1`, the inhibition is 54.6% (active).
Turning to `O=C(O)C1CCC(N2C(=O)c3c(Cl)c(Cl)c(Cl)c(Cl)c3C2=O)CC1` (centres undefined), the inhibition was 94.2% (active).
Consider `Cc1cccc(C)c1Nc1nnc(SC/C(O)=C(\C#N)c2nc3ccccc3[nH]2)s1`, for which the inhibition was 4.2% (inactive).
Consider `COc1ccc(OC(C)C(=O)N2CCOCC2)cc1` (centres undefined), for which the inhibition was -9.8% (inactive).
Take `COc1ccccc1CC(NC(C)=O)C(=O)NC1CCN(C(=O)Nc2ccc(F)cc2)CC1` (centres undefined): the inhibition was -8% (inactive).
With `N#Cc1c(N2CCCC2)nc(N)c2c(N)nc(N3CCCC3)cc12`, the inhibition is 65.7% (active).
As to `CC(=O)N1c2c(cc(Br)cc2S(=O)(=O)N2CCCCC2)CC1C` (centres undefined), the inhibition was -0.1% (inactive).
As for `CCOC(=O)N1CCN(C(=O)C(CC)n2nc(C)c3sc4ccccc4c3c2=O)CC1` (centres undefined), the inhibition was 4.4% (inactive).
Turning to `c1ccc(-c2cc(N3CCOCC3)nc3ccccc23)cc1`, the inhibition is 2.6% (inactive).
As for `O=C(Nc1nccs1)c1ccc(S(=O)(=O)NCC2CCCCC2)cc1`, the inhibition was 9.6% (inactive).
For `COc1cc(/C=C2/NC(=O)NC2=O)cc(Br)c1OCc1cccc(C(=O)O)c1` the value was 4.5% (inactive); for `CCSc1nnc(NC(=O)C2CCCCC2C(=O)O)s1` (centres undefined), 66.2% (active); for `Cc1c(N=Nc2ccc(O)cc2)c(=O)n(-c2ccccc2)n1C`, -2.3% (inactive).
With `NC(=O)C(c1cccc(Cl)c1)c1ncc(C(F)(F)F)cc1Cl` (centres undefined), the inhibition is -10.5% (inactive).
As for `O=C(NC1CCN(Cc2ccccc2)CC1)C1CCCN(c2nnc(-n3cccc3)s2)C1` (centres undefined), the figure is -1.4% (inactive); as for `O=C(CCN1C(=O)C2CC=C(Cl)CC2C1=O)NCc1ccco1` (centres undefined), 55.2% (active); as for `Cc1ccc(S(=O)(=O)NC(=O)Nc2nnc(C3CC3)s2)cc1`, -9.1% (inactive).
As for `CCCN1C(=O)COc2ccc(C(=O)c3ccccc3C(=O)O)cc21`, the figure is -4.6% (inactive).
On to `O=C(CN1C(=O)c2ccccc2C1=O)N1CCN=C1c1ccccc1`, for which the inhibition was -8.9% (inactive).
Turning to `CCCOc1ccc(CN2CCOCC2)cc1OC`, the inhibition is -8% (inactive).
As for `CC(=O)N1c2c(cc(Br)cc2S(=O)(=O)N2CCOCC2)CC1C` (centres undefined), the figure is 51.5% (active).
Take `COc1cc(CC(NC(C)=O)C(=O)NC2CCN(c3nc(C)cc(C)c3C#N)CC2)cc(OC)c1` (centres undefined): the inhibition is -2.6% (inactive).
For the compound `Nc1nonc1-n1nnc(C(=O)N/N=C/c2ccoc2)c1CSc1ccc(Cl)cc1`, the inhibition is -6.9% (inactive).
Regarding `CCOc1ccccc1/C=N/OCC(=O)NCc1ccc(F)cc1`, the inhibition was -5.5% (inactive).
`Cc1ccc(OCc2cc(C(=O)NC3CCOC3)no2)cc1C` (centres undefined): the inhibition was -2.1% (inactive).
For the compound `CC(=O)Nc1ccc(S(=O)(=O)NNC(=O)COc2ccc(C(C)(C)C)cc2)cc1`, the inhibition is -2.6% (inactive).
`Cc1cc(=O)oc2cc(OCCSCCN3CCOCC3)ccc12`: the inhibition is -5.9% (inactive).
Take `CCOC(=O)COc1c(/C=N\O)cc(Cl)cc1OC`: the inhibition was -4.2% (inactive).
On to `Cc1ccc(C)c(CN2C(=O)COc3ccccc32)c1`, for which the inhibition is -5.6% (inactive).
`COCCn1c(=N)c(S(=O)(=O)c2ccc(Br)cc2)cc2c(=O)n3ccccc3nc21`: the inhibition is 67.5% (active).
For the compound `CCC(=O)N(Cc1cc2cc(OC)ccc2[nH]c1=O)c1cccc(C)c1`, the inhibition was -4.9% (inactive).
As to `Cc1ccc(S(=O)(=O)c2nc(-c3ccccc3)oc2NCCCN2CCOCC2)cc1`, the inhibition was 3.6% (inactive).
As to `O=C(O)C1CC=CCC1C(=O)Nc1ccc(F)c(F)c1` (centres undefined), the inhibition was 6.1% (inactive).
In the case of `COc1ccc(C(=O)n2ncc(C#N)c2N)cc1`, the inhibition is -0.2% (inactive).
Take `O=C(CCc1c[nH]c2ccccc12)OCc1cccc([N+](=O)[O-])c1`: the inhibition is -6% (inactive).
On to `CC(C)Cn1c(-c2ccco2)n[nH]c1=S`, for which the inhibition was -1.3% (inactive).
For the compound `CC(=O)c1ccc(-n2c(CCC(=O)O)ccc2-c2ccc(C)cc2)cc1`, the inhibition is -5.2% (inactive).
On to `N=c1c(S(=O)(=O)c2ccc(Br)cc2)cc2c(=O)n3ccccc3nc2n1Cc1ccccc1`, for which the inhibition is -5.4% (inactive).
Turning to `CCCN1C(=O)C(O)(CC(=O)c2ccc3c(c2)OCCO3)c2ccccc21` (centres undefined), the inhibition was 3.1% (inactive).
As for `CCC(C)[C@H](NC(=O)[C@@H]1CSC2c3ccccc3C(=O)N21)C(=O)NCC1CCCO1` (some centres undefined), the figure is -11.5% (inactive); as for `Cc1cc(C)n(C(C)CNS(=O)(=O)c2ccccc2)n1` (centres undefined), -6.8% (inactive).
`COc1ccc(C(=O)NCCNC(C)=O)cc1S(=O)(=O)NCc1ccc(Cl)cc1`: the inhibition was -8.9% (inactive).
For `COc1cccc(C(=O)Nc2cccc(-c3ccc4nncn4n3)c2)c1OC`, the inhibition was -0.4% (inactive).
On to `O=C(Nc1c(F)cccc1F)c1ccc2c(c1)CCN2S(=O)(=O)c1ccccc1`, for which the inhibition was -8.4% (inactive).
Regarding `CS(=O)(=O)N(CC(=O)Nc1ccccc1Br)Cc1ccccc1`, the inhibition is -4.5% (inactive).
As for `CC12CCC(=O)N1c1ccccc1C(=O)N2c1ccccc1` (centres undefined), the figure is 66.6% (active).
As for `CCOC(=O)c1ccc(NC(=O)c2nn(CC)cc2Br)cc1`, the figure is -4.5% (inactive).
Take `O=C(CS(=O)CC(=O)Nc1ccc(Cl)cc1)NCC1OCCc2ccccc21` (centres undefined): the inhibition is 52.3% (active).
On to `S=C(NCc1ccc(Cl)cc1Cl)NC1CCCCC1`, for which the inhibition was 68.1% (active).
As for `CC(C)c1c(O)c2c(n(-c3ccccc3)c1=O)CCCC2`, the inhibition was 1% (inactive).
Regarding `COc1cc(/C=N/NC(=O)c2cc(-c3ccccc3OC(C)C)nc3ccccc23)ccc1O`, the inhibition is 4.4% (inactive).
For `CSC1=NCCN1CCOc1ccccc1` the value was -8.5% (inactive); for `COc1ccc2[nH]c(C)c(CCNC(=S)Nc3cc(C)cc(C)c3)c2c1`, 2.4% (inactive).
Take `CSCC[C@H](NC(=O)Nc1cccc(Br)c1)C(=O)O`: the inhibition was -3.3% (inactive).
Regarding `O=C(CCCCn1c(=O)c2ccccc2n(Cc2ccccc2)c1=O)NC1CCN(Cc2ccccc2)CC1`, the inhibition was -1.4% (inactive).
For `O=C(N/N=C/c1ccccn1)c1ccc(Cl)cc1` the value was -5.3% (inactive); for `Cc1cc([N+](=O)[O-])ccc1N1C(=O)c2ccc(C(=O)Nc3ccccc3C(=O)O)cc2C1=O`, -5.4% (inactive); for `Cc1ccc(C(=O)O)cc1NC(=O)c1ccc2c(c1)C(=O)N(c1ccc([N+](=O)[O-])cc1)C2=O`, 50.3% (active).
As for `CCOC(=O)c1c(C)[nH]c(C)c1C(=O)CSc1nc2ccccc2n1CC`, the figure is -7.1% (inactive); as for `COCCNC(=O)c1ccc2c(Cl)c3c(nc2c1)CCC3`, -7.1% (inactive); as for `COc1cc(/C=C2\SC(=O)N(c3ccccc3Cl)C2=O)cc([N+](=O)[O-])c1O`, 11.7% (inactive).
Regarding `N/C(=N\N=C\c1ccco1)SC1CC(=O)N(c2ccccc2)C1=O` (centres undefined), the inhibition is -2.9% (inactive).
For `O=C(c1ccncc1)N1CCN(C(=O)c2ccncc2)CC1` the value was 67% (active).
Consider `Nc1ccc(N2CCN(CCCCN3C(=O)C4CCCN4C3=O)CC2)cc1` (centres undefined), for which the inhibition is -25% (inactive).
